Assay outcomes as filed in PubChem.
An excerpt weighted towards active compounds, which were near 3% of everything screened.
ClpP mod: qHTS Assay for Activators of ClpP; purified B. subtilis ClpP, FRET peptide cleavage, 20 min; ATP-dependent Clp protease proteolytic subunit (Bacillus subtilis (strain 168)), P80244; actives 1.9% (n = 340,000); AID 651965, 2013; Potency, µM (highest dose often 57.5 µM), inactives show at the top dose activity change, negative = active; active means well fitted falling curve with a large enough effect; inconclusive means small, poorly fitted or top-dose-only effect; inactive means no such curve, though single readings can be large or run the other way; further: potency means the concentration at half of the fitted maximal effect; the source files actives as falling curves though it sought activators and does not explain the sign; nearly all actives have a fitted effect of over 65% in size
Target sequence (P80244 whole entry, looked up): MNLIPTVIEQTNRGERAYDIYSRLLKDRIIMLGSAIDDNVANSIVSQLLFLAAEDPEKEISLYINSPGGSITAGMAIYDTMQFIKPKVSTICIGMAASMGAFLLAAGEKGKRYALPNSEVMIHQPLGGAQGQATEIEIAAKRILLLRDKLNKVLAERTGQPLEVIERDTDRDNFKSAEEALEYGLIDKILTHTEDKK
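ClpP 10 microg/mL final, pH 8 Tris/KCl buffer with BSA, glycerol, Tween-20; compound pinned in; FRET-FV substrate; RT 20 min; Ex320/Em430; ΔFRET vs ADEP 5.8 microM, DMSO, no enzyme.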
hERG WT inh: qHTS for Inhibitors of KCHN2 3.1: Wildtype qHTS. Voltage-gated inwardly rectifying potassium channel KCNH2 (Homo sapiens), Q12809. activity change, % at 1.84 µM. actives 0.37% (n = 340,000). U2OS, BacMam KCNH2, thallium flux FluxOr; hits give low values;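 active means maximum activity change below -70%; inconclusive means maximum activity change between -70% and -50%; inactive means maximum activity change above -50%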; further: on the % scale 0 is the no-effect control and ±100 the full control effect
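U2OS cells transduced with wild-type KCNH2 virus are loaded with FluxOr dye for 45 min, and thallium flux is measured in kinetic reads before and after stimulation buffer. Rate constants are normalized to DMSO controls.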
BCR signal inh: qHTS Assay to Find Inhibitors of Chronic Active B-Cell Receptor Signaling. Potency, µM (doses to about 46.1 µM), without a hit: at the highest dose activity change, negative = inhibition, most hits filed as inhibitors. actives 0.05% (n = 340,000). AID 493014, 2011. ABC-DLBCL IkBa-CBG/CBR reporter, luminescence ratio, 4 h; active means well fitted inhibition curve with a large enough effect in the signal ratio, with a control signal flat, not every such curve was filed as active; inconclusive means small, poorly fitted or top-dose-only effect, or effect the other way, or a change in a side signal; the % refers to the signal ratio;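 further: potency means the concentration at half of the fitted maximal effect; plate controls were basal doxycycline-induced cells for no effect and cells given 10 µM MG132 for full effect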
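Cell line TMD8 (human ABC DLBCL), stably expressing tet-inducible CBG68-IkBa fusion and CBR; IMDM/0.5% FBS; cpd up to 46 uM; dox induction, 4 h, 37C/5% CO2; dual luminescence; green/red ratio; MG132 control.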
KCNH2 3.1 block: qHTS for Inhibitors of KCHN2 3.1: Mutant qHTS | Potassium voltage-gated channel subfamily H member 2, brain isoform KCNH2 3.1 (human) | U2OS KCNH2 3.1, thallium flux FluxOr; hits give low values | activity change, % (tested at about 1.8 µM) | actives 0.95% (n = 340,000) | AID 720553, 2013;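 active means maximum activity change below -70%; inconclusive means maximum activity change from -70% to -50%; inactive means maximum activity change above -50%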;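 further: thallium influx rate constant from kinetic fluorescence after stimulation buffer; on the % scale 0 is the no-effect control and ±100 the full control effect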
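U2OS cells transduced with KCNH2 3.1 mutant virus (1.77 x 10^8 /mL, 4 h), plated overnight at 37 C, loaded 45 min with FluxOr dye plus Red40 quencher. Thallium flux rate constant from kinetic reads after stimulation buffer, normalised to controls.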
ALOX12 inh: Primary qHTS assay for inhibitors of human arachidonate 12S-lipoxygenase (ALOX12): Round 2 | Polyunsaturated fatty acid lipoxygenase ALOX12 (Homo sapiens), P18054 | purified 12hLO, xylenol orange hydroperoxide absorbance | Potency, µM (titrated, usually from 108 µM), for the others: at the top dose activity change, negative = inhibition, actives largely listed as inhibitors | actives 1.1% (n = 580,000); active means well fitted inhibition curve with a large enough effect; inconclusive means small, poorly fitted or top-dose-only effect, or another doubt; inactive means no such curve, though single readings can be large or run the other way; further: potency means the concentration at half of the fitted maximal effect; on the % scale 0 is the no-effect control and ±100 the full control effect
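Purified human 12hLO (150 nM final) in 25 mM Hepes, 0.01% Triton X-100, pH 7.0 was preincubated 15 min at room temperature with compound. Then 40 uM arachidonic acid was added, 30 min. Hydroperoxide was read by Fe-XO absorbance ratio 573/405 nm.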
LDHA inh: qHTS assay for inhibitors of human lactate dehydrogenase; L-lactate dehydrogenase A chain (Homo sapiens), P00338; purified LDHA, NADH/diaphorase-resazurin fluorescence; hits give low values; activity change, % (values are at about 110 or 230 µM); actives 0.15% (n = 480,000); AID 1347041, 2019; in the data active means activity change below about -30%; inconclusive means mostly about -25% to -30%;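 further: plate controls were DMSO wells for no effect and wells without enzyme for full effect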
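Resorufin fluorescence (ex540/em590), read at 0 and 20 min after diaphorase/resazurin addition, reports the NADH left after a 5 min room-temperature reaction of 2 nM human LDH5 with 0.06 mM NADH and 0.2 mM pyruvate.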
* marks the source's active call; other numbers are inactive results; ! = repeats disagree.

CCN(CC)Cc1ccc(CNC(=O)CCC2CCCC2)cc1 was read as ALOX12 inh -2% and LDHA inh -6.
For COc1ccc(S(=O)(=O)C(C#N)c2nc3ccccc3nc2N2CCCCC2)cc1 (centres undefined) the results were ClpP mod -15%, hERG WT inh 4, BCR signal inh 0%, KCNH2 3.1 block -1, ALOX12 inh inconclusive and LDHA inh 1.
COC(=O)[C@@H]1Cc2c([nH]c3ccccc23)[C@@H]2C[C@@H](NCCNC(C)=O)C[C@@H](c3cccc(Cl)c3)N12 was read as ALOX12 inh 30%.
For Cc1c(C)n(-c2cccc(F)c2)c2ncnc(Cl)c12 the results were ALOX12 inh inconclusive and LDHA inh -1.
O=c1c2ccccc2nc(SCc2nnc(-c3ccccc3Br)o2)n1-c1ccccc1 was read as ClpP mod -3%, hERG WT inh 31, BCR signal inh -8%, KCNH2 3.1 block -1, ALOX12 inh 1% and LDHA inh -7.
For CC(=O)N(\C=C/C=C/C=C1\Sc2ccccc2C1=O)c1ccccc1 the results were hERG WT inh -12, BCR signal inh inconclusive, KCNH2 3.1 block inconclusive, ALOX12 inh 16µM* and LDHA inh 6.
O=C(CCNC(=O)C1CCN(S(=O)(=O)c2ccc(F)cc2)CC1)NCc1ccc(Cl)cc1 was read as ClpP mod -2%, hERG WT inh -22, BCR signal inh -7%, KCNH2 3.1 block -113*, ALOX12 inh 5% and LDHA inh -6.
`N#Cc1c(SCC(=O)Nc2nc3ccc(Br)cc3s2)sc2c(O)cc(=O)[nH]c12` gave ClpP mod -3%, hERG WT inh 14, BCR signal inh 7%, KCNH2 3.1 block 2, ALOX12 inh 16µM* and LDHA inh 0.
`Cc1ccc(-c2csc(CCn3nc(C)c4c(C(F)(F)F)cc(=O)[nH]c43)n2)cc1` gave ALOX12 inh 10µM* and LDHA inh 2.
`FC(F)(F)c1nc2nc(Cl)c(Cl)nc2[nH]1` gave ClpP mod -3%, hERG WT inh 17, KCNH2 3.1 block -71*, ALOX12 inh -2% and LDHA inh -5.
`CN(CC(N)=O)C(=O)[C@@H]1[C@@H](NC(=O)Nc2ccc(F)cc2F)CCN1C(=O)c1cccn1C` gave ALOX12 inh 2%.
`Cc1ccc(NC(=O)CN(C)S(=O)(=O)c2ccc3[nH]c(=O)oc3c2)c(C)c1` gave ClpP mod 0%, hERG WT inh 4, BCR signal inh inconclusive, KCNH2 3.1 block 8, ALOX12 inh inconclusive and LDHA inh 0.
Screening CC(C)Oc1cccc(C(=O)C2CCCN(Cc3cccn3-c3ccccn3)C2)c1 (centres undefined) returned ClpP mod -5%, hERG WT inh inconclusive, BCR signal inh inconclusive, KCNH2 3.1 block -81*, ALOX12 inh -4% and LDHA inh 0.
For CN(C)C[C@@H]1CN(c2ncccn2)C[C@H]1NC(=O)c1cnco1 the results were ALOX12 inh 51%.
CC(=O)Nc1ncnc2c1c(-c1ccc(Cl)cc1)nn2C(C)(C)C was read as ClpP mod 4%, hERG WT inh 8, BCR signal inh inconclusive, KCNH2 3.1 block 13, ALOX12 inh 140% and LDHA inh 1.
`Cc1ccc(S(=O)(=O)CCc2ccccc2Cl)cc1C` gave ALOX12 inh -42% and LDHA inh -2.
`CCC(=O)Nc1ccc(C(=O)CSc2nnc(-c3ccc(NS(=O)(=O)CC)cc3)o2)cc1OC` gave hERG WT inh -92*, BCR signal inh 1%, KCNH2 3.1 block 8, ALOX12 inh 14% and LDHA inh 0.
CN(CC(=O)NC(N)=O)Cc1ccc(C(F)(F)F)cc1 was read as ALOX12 inh -13% and LDHA inh 7.
`CN1CCN(C(=O)Nc2cccc3ccccc23)CC1` gave ClpP mod 16µM*, hERG WT inh 35, BCR signal inh 1%, KCNH2 3.1 block 8, ALOX12 inh 11% and LDHA inh 6.
Cc1cccc(C)c1NC(=O)CN1C(=O)S/C(=C\c2cccn2-c2cccc(C(=O)O)c2)C1=O was read as ClpP mod 28µM*, hERG WT inh -10, BCR signal inh 0%, KCNH2 3.1 block 0, ALOX12 inh -26% and LDHA inh -1.
Screening COCCN1CCC(CN(Cc2ccncc2)C(=O)C2CC23CCCC3)CC1 (centres undefined) returned ALOX12 inh 46%.
For COc1ccc(OC)c(/C=N\NC(=O)c2ccc(-c3ccccc3)cc2)c1 the results were ClpP mod 28µM*, hERG WT inh -2, BCR signal inh 2%, ALOX12 inh 0% and LDHA inh -10.
For Cc1cc2ccccc2n1CC(=O)NCCN1CCCC1 the results were ALOX12 inh inconclusive and LDHA inh -1.
Screening O=c1[nH]c(=O)n(Cc2ccco2)c2c1C(C(F)(F)F)(C(F)(F)F)N=C(CCc1ccccc1)N2 returned ClpP mod 19%, hERG WT inh 2, BCR signal inh inconclusive, KCNH2 3.1 block -108*, ALOX12 inh inconclusive and LDHA inh -5.
CC1(c2ccc(OCC#N)cc2)C=C(c2ccc(OCC#N)cc2)n2nc(C(F)(F)F)nc2N1 (centres undefined) was read as ClpP mod -6%, hERG WT inh -7, BCR signal inh inconclusive, KCNH2 3.1 block -106*, ALOX12 inh -2% and LDHA inh 2.
For Cc1ccn2c(Nc3ccc4c(c3)OCCO4)c(-c3ccc(Cl)s3)nc2c1 the results were ClpP mod 25µM*, ALOX12 inh inconclusive and LDHA inh 2.
Screening C[C@@H](NS(C)(=O)=O)c1onc(-c2cccnc2)c1C(=O)O returned ALOX12 inh 56µM*.
